Test results taken from PubChem BioAssay.
The source made the active and inactive calls.

Assays:
[1] = test system: PRMT1 (protein arginine N-methyltransferase 1); experiment: small molecules binding arginine methyltransferase PRMT1 – biochemical, small-molecule microarray, 635 nm fluorescence, primary screen (AID 1088); settings: higher = more signal;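 also: binding of Prmt1 protein to compounds spotted on small-molecule microarray slides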
[2] = growth effects on S. cerevisiae YJM789 – YJM789 clinical isolate, OD600, 24 h, basal, primary screen (AID 1089); settings: higher = more signal, called active from +8 up or from −8 down;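 also: growth of clinical yeast isolate S. cerevisiae YJM 789 seeded 1000 cells per well; test concentration not given here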
[3] = S. pombe growth modifiers, basal conditions – strain 972, OD600, 24 h, no modulator, primary screen (AID 1090);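 also: basal condition with compound alone and no growth modifier present; test concentration not given here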; settings: S. pombe 972 growth, higher = more signal, called active from +8 up or from −8 down
[4] = budding yeast growth modifiers under rapamycin – strain BY4716, OD600, 96 h, primary screen (AID 1091); also: test concentration not given here; settings: S. cerevisiae BY4716 + rapamycin, higher = more signal, called active from +8 up or from −8 down
[5] = target: Torsin-1A-interacting protein 2 (Homo sapiens) (UniProt Q8NFQ8); experiment: small molecules binding lysate-expressed LULL1 – cell lysate, human LULL1 lysate, 635/667 nm fluorescence, primary screen (AID 1092); settings: small-molecule microarray, hLULL1 lysate binding, 635 nm fluorescence; higher = more signal;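 also: probe is lysate of COS7 cells overexpressing human LULL1; score merges per-feature 667 nm fluorescence with signal-to-noise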
Torsin-1A-interacting protein 2 (Homo sapiens), sequence (Q8NFQ8 whole entry, looked up): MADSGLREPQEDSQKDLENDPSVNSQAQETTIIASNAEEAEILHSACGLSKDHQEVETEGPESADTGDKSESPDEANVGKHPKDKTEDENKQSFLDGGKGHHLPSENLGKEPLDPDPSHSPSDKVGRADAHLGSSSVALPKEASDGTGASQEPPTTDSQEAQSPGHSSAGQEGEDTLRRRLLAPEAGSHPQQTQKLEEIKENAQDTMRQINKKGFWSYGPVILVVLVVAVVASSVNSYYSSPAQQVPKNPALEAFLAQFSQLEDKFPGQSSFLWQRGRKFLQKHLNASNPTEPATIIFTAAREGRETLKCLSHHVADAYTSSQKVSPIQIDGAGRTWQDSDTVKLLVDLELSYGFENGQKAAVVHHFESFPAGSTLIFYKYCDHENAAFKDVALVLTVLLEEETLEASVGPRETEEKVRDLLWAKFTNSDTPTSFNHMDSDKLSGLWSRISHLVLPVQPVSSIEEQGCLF

[6] = optical density change of DRC41 E. coli – strain DRC41, OD650, 24 h, E. coli filamentation project, primary screen (AID 1093);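 also: MC1000 strain lacking acrAB efflux and sulA so SOS filamentation is blocked; test concentration not given here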; settings: E. coli DRC41 growth, higher = more signal, called active from +8 up or from −8 down
[7] = probe aLefty2 binding to arrayed compounds – biochemical, biotinylated probe, 635/667 nm fluorescence, primary screen (AID 1094); settings: small-molecule microarray, higher = more signal;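 also: score merges spot fluorescence near 667 nm with spot signal-to-noise ratio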
[8] = test system: Noggin (protein binding on small-molecule microarray); experiment: small molecules binding Noggin protein – biochemical, 635/667 nm fluorescence, primary screen (AID 1095); settings: 635 nm fluorescence, higher = more signal;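 also: score merges 667 nm feature fluorescence with signal to noise over triplicate slides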
[9] = target: Neurogenic locus notch homolog protein 3 (Homo sapiens) (UniProt Q9UM47); experiment: small molecules binding NOTCH3 protein – biochemical, 635/667 nm fluorescence, primary screen (AID 1096); settings: small-molecule microarray, 635 nm fluorescence, higher = more signal
Neurogenic locus notch homolog protein 3 (Homo sapiens), sequence (Q9UM47 whole entry, looked up): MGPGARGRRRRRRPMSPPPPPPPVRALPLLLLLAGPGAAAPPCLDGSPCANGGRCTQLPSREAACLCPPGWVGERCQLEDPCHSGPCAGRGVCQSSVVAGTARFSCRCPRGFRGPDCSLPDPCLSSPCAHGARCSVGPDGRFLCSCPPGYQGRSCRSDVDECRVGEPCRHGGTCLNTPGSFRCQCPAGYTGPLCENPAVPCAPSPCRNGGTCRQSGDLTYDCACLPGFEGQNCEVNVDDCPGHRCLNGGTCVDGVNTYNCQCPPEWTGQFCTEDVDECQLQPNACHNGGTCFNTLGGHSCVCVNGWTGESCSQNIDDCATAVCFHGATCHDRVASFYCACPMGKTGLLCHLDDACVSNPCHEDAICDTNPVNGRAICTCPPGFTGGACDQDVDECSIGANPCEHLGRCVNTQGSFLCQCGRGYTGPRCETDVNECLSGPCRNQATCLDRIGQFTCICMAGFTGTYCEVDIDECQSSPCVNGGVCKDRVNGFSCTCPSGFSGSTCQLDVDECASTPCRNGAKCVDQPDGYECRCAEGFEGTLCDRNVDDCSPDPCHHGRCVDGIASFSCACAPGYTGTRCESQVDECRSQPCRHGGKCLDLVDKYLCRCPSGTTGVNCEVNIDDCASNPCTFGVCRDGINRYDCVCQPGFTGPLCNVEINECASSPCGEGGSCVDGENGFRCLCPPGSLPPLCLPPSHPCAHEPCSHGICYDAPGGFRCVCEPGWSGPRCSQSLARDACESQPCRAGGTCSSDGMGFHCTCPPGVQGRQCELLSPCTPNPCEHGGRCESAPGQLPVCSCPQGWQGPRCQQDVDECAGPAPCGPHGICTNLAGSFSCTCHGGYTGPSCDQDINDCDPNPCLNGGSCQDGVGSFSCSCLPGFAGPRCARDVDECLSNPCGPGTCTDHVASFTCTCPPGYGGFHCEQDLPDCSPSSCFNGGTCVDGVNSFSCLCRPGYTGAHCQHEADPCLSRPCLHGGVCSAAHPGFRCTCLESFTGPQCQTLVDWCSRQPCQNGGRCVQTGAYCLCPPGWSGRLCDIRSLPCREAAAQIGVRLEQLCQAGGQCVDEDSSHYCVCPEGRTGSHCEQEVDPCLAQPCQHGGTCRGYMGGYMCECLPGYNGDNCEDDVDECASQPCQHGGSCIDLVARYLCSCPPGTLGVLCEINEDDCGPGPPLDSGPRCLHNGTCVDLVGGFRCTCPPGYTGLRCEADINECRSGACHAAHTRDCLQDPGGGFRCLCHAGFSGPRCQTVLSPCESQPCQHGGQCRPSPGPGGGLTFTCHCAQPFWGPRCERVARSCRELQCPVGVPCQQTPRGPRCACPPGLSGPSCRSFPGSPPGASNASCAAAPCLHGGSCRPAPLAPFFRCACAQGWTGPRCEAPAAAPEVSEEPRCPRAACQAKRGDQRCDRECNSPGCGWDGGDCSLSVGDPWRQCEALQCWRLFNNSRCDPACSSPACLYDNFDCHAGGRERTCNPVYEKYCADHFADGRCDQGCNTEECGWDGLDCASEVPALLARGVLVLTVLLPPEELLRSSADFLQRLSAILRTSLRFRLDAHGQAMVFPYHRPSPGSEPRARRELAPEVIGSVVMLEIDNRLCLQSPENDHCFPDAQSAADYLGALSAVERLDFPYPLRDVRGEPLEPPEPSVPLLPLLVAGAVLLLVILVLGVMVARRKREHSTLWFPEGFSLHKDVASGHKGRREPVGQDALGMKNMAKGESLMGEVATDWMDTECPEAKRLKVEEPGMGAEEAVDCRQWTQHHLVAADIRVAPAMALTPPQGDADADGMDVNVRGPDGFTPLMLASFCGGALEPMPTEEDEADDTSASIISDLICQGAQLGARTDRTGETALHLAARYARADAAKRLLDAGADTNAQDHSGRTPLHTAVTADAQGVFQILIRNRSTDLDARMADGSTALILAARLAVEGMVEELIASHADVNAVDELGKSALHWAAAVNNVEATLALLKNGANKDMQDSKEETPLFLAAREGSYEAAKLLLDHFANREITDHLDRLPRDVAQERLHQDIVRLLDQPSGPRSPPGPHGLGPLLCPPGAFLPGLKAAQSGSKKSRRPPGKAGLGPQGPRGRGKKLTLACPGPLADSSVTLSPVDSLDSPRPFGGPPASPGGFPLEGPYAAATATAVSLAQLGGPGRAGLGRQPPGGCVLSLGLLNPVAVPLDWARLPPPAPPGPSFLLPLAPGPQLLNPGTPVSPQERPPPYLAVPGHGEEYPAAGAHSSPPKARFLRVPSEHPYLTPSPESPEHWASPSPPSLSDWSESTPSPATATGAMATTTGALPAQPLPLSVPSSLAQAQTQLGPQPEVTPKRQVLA

[10] = probe aEGFR binding to arrayed compounds – biochemical, biotinylated probe, 635/667 nm fluorescence, primary screen (AID 1097); settings: small-molecule microarray, higher = more signal;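 also: probe is a biotinylated anti-EGFR antibody binding compounds printed on slides; score combines fluorescence near 667 nm and signal to noise of each spot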

## C[C@H]1NC(=O)[C@@H](C)NC(=O)[C@@]23C(=O)N[C@@H](Cc4ccccc4)C2[C@H](C)[C@@]2(C)O[C@H]2C3/C=C/C/C=C\CNC1=O (stereo not given in full)
[1]
  composite z-score: -0.0842
[2]
  z-score: 1 (inactive)
[3]
  z-score: -0.696 (inactive)
[4]
  z-score: 0.581 (inactive)
[5]
  composite z-score: -0.968
[6]
  z-score: 2.41 (inactive)
[7]
  composite z-score: -0.142
[8]
  composite z-score: -0.142
[9]
  composite z-score: -0.129
[10]
  composite z-score: -0.131

## COCCOC(=O)N1C(=O)[C@@]2(c3cc(C#CCNC(N)=O)ccc31)[C@H](c1ccccc1OCCO)N1[C@H](c3ccccc3)[C@H](c3ccccc3)OC(=O)[C@H]1[C@@H]2C(=O)NC[C@H](O)c1ccccc1
[1]
  composite z-score: 1.53
[2]
  z-score: 2.75 (inactive)
[3]
  z-score: 2.09 (inactive)
[4]
  z-score: 6.12 (inactive)
[5]
  composite z-score: 3.01
[6]
  z-score: 0.589 (inactive)
[7]
  composite z-score: -0.0977
[8]
  composite z-score: 1.12
[9]
  composite z-score: 1.1
[10]
  composite z-score: -0.065

## CCCC=C(CCC)[C@@H](NS(=O)(=O)c1ccc(C(F)(F)F)cc1)c1ccc(-c2ccccc2)cc1
[1]
  composite z-score: 1.09
[2]
  z-score: 0.251 (inactive)
[3]
  z-score: -3.21 (inactive)
[4]
  z-score: -0.1 (inactive)
[5]
  composite z-score: 3
[6]
  z-score: -0.39 (inactive)
[7]
  composite z-score: 0.0491
[8]
  composite z-score: 0.77
[9]
  composite z-score: 0.762
[10]
  composite z-score: -0.013

## CN1C(=O)C2C=CC(C(O)C3CC=CCC3)N(Nc3ccccc3)C2C1=O (stereo not given)
[1]
  composite z-score: 1.47
[2]
  z-score: 0.373 (inactive)
[3]
  z-score: 0.772 (inactive)
[4]
  z-score: 0.726 (inactive)
[5]
  composite z-score: 3.32
[6]
  z-score: -0.623 (inactive)
[7]
  composite z-score: 0.344
[8]
  composite z-score: 0.584
[9]
  composite z-score: 1.06
[10]
  composite z-score: 0.112

## CCCC=C(CCC)[C@@H](NC(=O)c1ccccc1)c1ccccc1
[1]
  composite z-score: -0.732
[2]
  z-score: 0.0874 (inactive)
[3]
  z-score: -0.272 (inactive)
[4]
  z-score: 0.912 (inactive)
[5]
  composite z-score: 0.446
[6]
  z-score: -0.494 (inactive)
[7]
  composite z-score: -0.0446
[8]
  composite z-score: -0.96
[9]
  composite z-score: -0.177
[10]
  composite z-score: -0.0828

## COCCOC(=O)N1C(=O)[C@@]2(c3cc(C#CCNC(N)=O)ccc31)[C@H](c1ccc(OCCO)cc1)N1[C@H](c3ccccc3)[C@H](c3ccccc3)OC(=O)[C@H]1[C@@H]2C(=O)Nc1nc2ccccc2s1
[1]
  composite z-score: 0.75
[2]
  z-score: 1.55 (inactive)
[3]
  z-score: 1.11 (inactive)
[4]
  z-score: 3.55 (inactive)
[5]
  composite z-score: 0.376
[6]
  z-score: 2.56 (inactive)
[7]
  composite z-score: 0.162
[8]
  composite z-score: 0.895
[9]
  composite z-score: 0.865
[10]
  composite z-score: 0.0894

## COC(=O)c1c(CC[C@@H](CO)NC(=O)N[C@H](Cn2cc(-c3cncn3C)nn2)C(C)C)oc(C(C)=O)c1C(=O)OC
[1]
  composite z-score: 1.09
[2]
  z-score: -0.177 (inactive)
[3]
  z-score: -1.26 (inactive)
[4]
  z-score: -0.164 (inactive)
[5]
  composite z-score: 1.47
[6]
  z-score: 2.3 (inactive)
[7]
  composite z-score: -0.0617
[8]
  composite z-score: 0.209
[9]
  composite z-score: 0.149
[10]
  composite z-score: 0.19

## NC(=O)NCC#Cc1ccc2c(c1)[C@]1(C(=O)N2)[C@H](C(N)=O)[C@H]2C(=O)O[C@H](c3ccccc3)[C@H](c3ccccc3)N2[C@@H]1c1ccccc1OCCO
[1]
  composite z-score: 1.22
[2]
  z-score: 0.592 (inactive)
[3]
  z-score: 0.742 (inactive)
[4]
  z-score: 0.804 (inactive)
[5]
  composite z-score: 1.04
[6]
  z-score: -0.829 (inactive)
[7]
  composite z-score: 0.129
[8]
  composite z-score: 0.546
[9]
  composite z-score: 1.11
[10]
  composite z-score: -0.151

## [N-]=[N+]=NCc1ccccc1C[C@@]1(C(=O)O)N=C(c2ccc(OCCCO)cc2)O[C@@H]1c1ccccc1N=[N+]=[N-]
[1]
  composite z-score: 1.51
[2]
  z-score: -0.41 (inactive)
[3]
  z-score: -1.02 (inactive)
[4]
  z-score: -0.85 (inactive)
[5]
  composite z-score: 3.16
[6]
  z-score: 0.602 (inactive)
[7]
  composite z-score: 0.0189
[8]
  composite z-score: 0.0183
[9]
  composite z-score: 1.03
[10]
  composite z-score: 0.0316

## Cc1ccc(S(=O)(=O)N2[C@@H](c3ccccc3)C(C(=O)O)=CC[C@H]2c2ccccc2)cc1
[1]
  composite z-score: -0.116
[2]
  z-score: -0.12 (inactive)
[3]
  z-score: -0.422 (inactive)
[4]
  z-score: 0.0034 (inactive)
[5]
  composite z-score: 3.4
[6]
  z-score: -1.76 (inactive)
[7]
  composite z-score: -0.0096
[8]
  composite z-score: -0.208
[9]
  composite z-score: 0.622
[10]
  composite z-score: 0.0731

## C=CCNC(=O)[C@H]1[C@@H]2C(=O)O[C@@H](c3ccccc3)[C@@H](c3ccccc3)N2[C@@H](c2ccc(O)cc2)[C@]12C(=O)Nc1ccc(C#CCNC(N)=O)cc12
[1]
  composite z-score: 0.0982
[2]
  z-score: -0.396 (inactive)
[3]
  z-score: -0.37 (inactive)
[4]
  z-score: 0.402 (inactive)
[5]
  composite z-score: 1.87
[6]
  z-score: 2.18 (inactive)
[7]
  composite z-score: -0.282
[8]
  composite z-score: -0.643
[9]
  composite z-score: -1.01
[10]
  composite z-score: -0.216

## C[C@H]1C2[C@H](Cc3ccccc3)NC(=O)[C@]23C(=O)N[C@H](Cc2ccccc2)C(=O)N[C@@H](Cc2ccccc2)C(=O)NC/C=C\C/C=C/C3[C@@H]2O[C@]12C (stereo not given in full)
[1]
  composite z-score: -0.0599
[2]
  z-score: -0.371 (inactive)
[3]
  z-score: -0.246 (inactive)
[4]
  z-score: -0.639 (inactive)
[5]
  composite z-score: 0.168
[6]
  z-score: 1.25 (inactive)
[7]
  composite z-score: -0.0882
[8]
  composite z-score: -0.152
[9]
  composite z-score: 0.367
[10]
  composite z-score: -0.113

## C[C@H]1COC(=O)[C@H](Cc2ccccc2)NC(=O)[C@@H](C)COC(=O)[C@H](Cc2ccccc2)NC1=O
[1]
  composite z-score: 1.57
[2]
  z-score: -0.743 (inactive)
[3]
  z-score: -1.27 (inactive)
[4]
  z-score: -0.278 (inactive)
[5]
  composite z-score: 1.92
[6]
  z-score: -0.208 (inactive)
[7]
  composite z-score: -0.243
[8]
  composite z-score: 0.996
[9]
  composite z-score: 1.13
[10]
  composite z-score: -0.0781

## [N-]=[N+]=NCc1ccccc1[C@H]1OC(c2ccc(OCCCO)cc2)=N[C@@]1(Cc1ccccc1N=[N+]=[N-])C(=O)NCc1ccccc1
[1]
  composite z-score: 1.4
[2]
  z-score: 0.0182 (inactive)
[3]
  z-score: 1.98 (inactive)
[4]
  z-score: 11.8 (active)
[5]
  composite z-score: 2.69
[6]
  z-score: 0.0275 (inactive)
[7]
  composite z-score: 0.232
[8]
  composite z-score: 0.159
[9]
  composite z-score: 0.867
[10]
  composite z-score: 0.223

## Cc1ccc(S[C@]2(C(=O)NC3CC3)CC(=O)N(Cc3cc(C(F)(F)F)cc(C(F)(F)F)c3)[C@@H]2c2ccc(CO)cc2)cc1
[1]
  composite z-score: 1.55
[2]
  z-score: -1.18 (inactive)
[3]
  z-score: -1.51 (inactive)
[4]
  z-score: -2.53 (inactive)
[5]
  composite z-score: 2.27
[6]
  z-score: -0.83 (inactive)
[7]
  composite z-score: -0.213
[8]
  composite z-score: 0.756
[9]
  composite z-score: 0.58
[10]
  composite z-score: -0.0772

## CCCC=C(CCC)[C@@H](NC(=O)c1ccc(C(F)(F)F)cc1)c1ccccc1
[1]
  composite z-score: 0.626
[2]
  z-score: 0.562 (inactive)
[3]
  z-score: -0.502 (inactive)
[4]
  z-score: 1.62 (inactive)
[5]
  composite z-score: 2.03
[6]
  z-score: -0.773 (inactive)
[7]
  composite z-score: -0.0038
[8]
  composite z-score: -0.0491
[9]
  composite z-score: 0.417
[10]
  composite z-score: -0.0565

## O=C1C2C=CC(C(O)C(c3ccccc3)c3ccccc3)N(Nc3ccc([N+](=O)[O-])cc3)C2C(=O)N1c1ccccc1 (stereo not given)
[1]
  composite z-score: 1.38
[2]
  z-score: 0.384 (inactive)
[3]
  z-score: 1.86 (inactive)
[4]
  z-score: 2.85 (inactive)
[5]
  composite z-score: 3.67
[6]
  z-score: -0.07 (inactive)
[7]
  composite z-score: 0.109
[8]
  composite z-score: -0.181
[9]
  composite z-score: 1.07
[10]
  composite z-score: 0.121

## C=CCN1C(=O)[C@@]2(Cc3ccccc3)N=C(c3ccc(OCCCO)cc3)O[C@H]2c2ccccc21
[1]
  composite z-score: 1.36
[2]
  z-score: -0.772 (inactive)
[3]
  z-score: -5.06 (inactive)
[4]
  z-score: 1.63 (inactive)
[5]
  composite z-score: 2.77
[6]
  z-score: 0.612 (inactive)
[7]
  composite z-score: 0.44
[8]
  composite z-score: 0.293
[9]
  composite z-score: 1.08
[10]
  composite z-score: 0.031
